Source: PubChem BioAssay AID1159580 (chemical genetic matrix, 2015)
About 2,000 (36%) of roughly 5,500 compounds were called active. Another 18% or so got no clear call; they are omitted. Rule as the data show it: active = normalized growth mostly below about 0.91 (no sharp cut-off); inconclusive = no clear call, values can overlap the other calls; inactive = mostly above about 0.92. Some of the results follow.

Assay: chemical genetic growth profiling, strain panel (AID 1159580);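 also: tested at 20 µM; growth read once vehicle control cultures reached saturation at 30 °C; 1 = growth at the plate median or of vehicle wells; lower values mean less growth of the strain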
Details: growth OD

Measured: normalized growth

COc1ccccc1N=C(N)SCc1ccccc1
inactive: S. cerevisiae deletion strains, locus YAL013W, strain DEP1, hits give low values 1.01 | S. cerevisiae deletion strains, locus YBR229C, strain ROT2, hits give low values 1.01 | S. cerevisiae deletion strains, locus YCL061C, strain MRC1, hits give low values 1.01 | S. cerevisiae deletion strains, locus YDL101C, strain DUN1, hits give low values 1 | S. cerevisiae deletion strains, locus YDR150W, strain NUM1, hits give low values 0.923 | S. cerevisiae deletion strains, locus YEL061C, strain CIN8, hits give low values 1 | S. cerevisiae deletion strains, locus YGR078C, strain PAC10, hits give low values 1.01 | S. cerevisiae deletion strains, locus YHR030C, strain SLT2, hits give low values 1.03 | S. cerevisiae deletion strains, locus YHR087W, strain rtc3, hits give low values 1.01 | S. cerevisiae deletion strains, locus YJL187C, strain SWE1, hits give low values 1.01 | S. cerevisiae deletion strains, locus YJR043C, strain POL32, hits give low values 1.01 | S. cerevisiae deletion strains, locus YJR075W, strain HOC1, hits give low values 1.01 | S. cerevisiae deletion strains, locus YKL190W, strain CNB1, hits give low values 1.01 | S. cerevisiae deletion strains, locus YLR039C, strain RIC1, hits give low values 1.02 | S. cerevisiae deletion strains, locus YLR058C, strain SHM2 (second series), hits give low values 1.01 | S. cerevisiae deletion strains, locus YLR085C, strain ARP6, hits give low values 1.03 | S. cerevisiae deletion strains, locus YLR262C, strain YPT6, hits give low values 0.999 | S. cerevisiae deletion strains, locus YML094W, strain GIM5, hits give low values 0.988 | S. cerevisiae deletion strains, locus YMR219W, strain ESC1, hits give low values 1.01 | S. cerevisiae deletion strains, locus YMR263W, strain SAP30, hits give low values 1.01 | S. cerevisiae deletion strains, locus YMR307W, strain GAS1, hits give low values 1.06 | S. cerevisiae deletion strains, locus YNL128W, strain TEP1, hits give low values 1.01 | S. cerevisiae deletion strains, locus YNL153C, strain GIM3, hits give low values 1 | S. cerevisiae deletion strains, locus YNL298W, strain CLA4 (second series), hits give low values 0.998 | S. cerevisiae deletion strains, locus YNL322C, strain KRE1, hits give low values 1.01 | S. cerevisiae deletion strains, locus YNR030W, strain Alg12, hits give low values 1.02 | S. cerevisiae deletion strains, locus YPL055C, strain LGE1, hits give low values 0.928 | S. cerevisiae deletion strains, locus YPL241C, strain CIN2, hits give low values 0.994 | S. cerevisiae deletion strains, locus YPR135W, strain CTF4, hits give low values 0.962 | S. cerevisiae strains, strain wild type, hits give low values 1.01
